Rows were chosen to be rich in hits. Some 2.9% of all compounds tested hit in one or more screens of this group.
sPLA2-III inh: human group III sPLA2 inhibitors, primary screen, biochemical, QFRET, BODIPY PC-A2 liposome substrate | inhibition, % at 12.2 µM | actives 0.56% (n = 370,000) | QFRET BODIPY PC-A2 liposome hydrolysis, fluorescence;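 active = inhibition above mean plus 3 SD of compounds lying within the high and low control bounds, cut at about 19% in these data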;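 also: 0% = median of test compound wells and 100% = no enzyme DMSO wells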
DAGLB inhibitor: DAGLB lipase inhibitors, primary screen, biochemical, fluorescence, HTS. Diacylglycerol lipase-beta (Homo sapiens), Q8NCG7. HEK293T DAGLB membrane lysate, EnzChek fluorogenic substrate. inhibition, % at 5.17 µM. actives 0.059% (n = 340,000). AID 504411, 2011; in the data active = inhibition above about 34%;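 also: 0% = enzyme with vehicle and 100% = wells lacking enzyme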
Cardio protect: cardioprotection against H2O2-induced cell death, primary screen, uHTS, H9c2 cells, ATPLite luminescence; protection from H2O2 cell death, % at 20 µM; H9c2 cardiomyocytes, H2O2 injury protection, 2 h; actives 0.63% (n = 360,000);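 active = compounds giving at least 50% protection of heart cells from peroxide-induced death in the single-dose screen, raw or plate-pattern-corrected value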;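 also: 0% = DMSO wells with peroxide and 100% = DMSO wells without peroxide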
Rtt109 HAT inh: inhibitors of C. albicans Rtt109/Vps75 HAT, primary screen, biochemical, ThioGlo CoA-SH fluorescence, plate reader; actives 0.16% (n = 330,000); AID 540336, 2011; purified Rtt109/Vps75, 4 h; inhibition, % at 34.9 µM; Histone acetyltransferase RTT109 (Candida albicans (strain SC5314 / ATCC MYA-2876)), …;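 active = inhibition of at least 50% in every replicate; inconclusive = best replicate reaches 50% inhibition but some replicates fall short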
Target sequence (Q5AAJ8 whole entry, looked up): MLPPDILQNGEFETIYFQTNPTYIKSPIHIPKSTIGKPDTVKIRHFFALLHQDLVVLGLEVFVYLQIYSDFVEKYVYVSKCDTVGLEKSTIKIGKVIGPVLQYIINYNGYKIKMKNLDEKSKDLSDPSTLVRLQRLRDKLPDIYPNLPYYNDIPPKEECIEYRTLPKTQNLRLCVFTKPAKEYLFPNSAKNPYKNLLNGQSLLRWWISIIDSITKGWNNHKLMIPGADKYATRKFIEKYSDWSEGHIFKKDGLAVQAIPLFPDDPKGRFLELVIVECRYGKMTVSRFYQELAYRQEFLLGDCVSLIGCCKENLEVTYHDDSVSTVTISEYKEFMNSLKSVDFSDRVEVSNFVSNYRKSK
Myeloid diff 2: induction of myeloid progenitor differentiation, primary screen, cell-based, flow cytometry, MLPCN library | ER-HoxA9 myeloid progenitors, lysozyme-GFP differentiation | calls only at 10 µM | AID 624256, 2012 | actives 1% (n = 360,000);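 active = normalized GFP-positive differentiation at or above the plate's own cutoff, the solvent-only control mean plus 3 SD; inconclusive = no clear call, values can overlap the other calls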;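 also: cells exposed to compound for four days before flow analysis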
ABHD5-PLIN5 inh: ABHD5-PLIN5 interaction inhibitors, primary screen, cell lysate, split luciferase complementation, luminescence; inhibition, % at 4 µM; actives 0.78% (n = 360,000); AID 602281, 2012; Split G. princeps luciferase complementation, 4 h; Perilipin-5 (Homo sapiens) + 1-acylglycerol-3-phosphate O-acyltransferase ABHD5 (Homo …;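 active = inhibition above the mean inhibition across every tested compound plus 3 SD, cut at about 22% in these data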;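 also: 0% = DMSO only wells and the 100% control is not disclosed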
Numbers without * were called inactive; i = inactive; ? = inconclusive; . = no result shown; + = active, no number.

SMILES	sPLA2-III inh	DAGLB inhibitor	Cardio protect	Rtt109 HAT inh	Myeloid diff 2	ABHD5-PLIN5 inh
O=C(CCCSc1nc2sc3c(c2c(=O)[nH]1)CCC3)NCCCO	-2.7	-3.0	57.9*	2.1	i	6.2
Cc1ccc(C)c(S(=O)(=O)N2CCN(C(=O)C3CCN(c4ncnc5sc(C)c(C)c45)CC3)CC2)c1	-4.0	1.2	-10.0	.	+	2.0
CC(C)OC(=O)c1cc(C(=O)c2cc(Cl)ccc2O)coc1=N	-19.6	2.5	-3.0	-0.7	+	8.3
COc1ccc(/C=C(\C#N)C(=O)Nc2cc(S(=O)(=O)N3CCOCC3)ccc2N2CCCC2)cc1	-14.8	2.9	7.6	.	i	2.6
CCN(CC)CCCNC(=S)Nc1ccc(Br)cc1	-1.3	1.5	-3.1	-3.5	i	1.0
O=C(Cn1c(=O)cnc2ccccc21)Nc1cc(Cl)ccc1N1CCOCC1	-1.1	2.4	10.4	-0.8	+	1.0
Cc1ccc(C(=O)N/C(=C\c2ccc(-c3ccc(Cl)cc3)o2)C(=O)NCCCN(C)C)cc1	2.2	.	-9.9	?	+	21.4
CCOC(=O)C1(CCOc2ccccc2)CCN(Cc2ccc(CO)o2)CC1	-4.6	-0.4	-2.3	14.4	i	6.9
Cc1cc(C)nc(SC(C(=O)O)c2ccccc2)n1 (centres undefined)	13.7	-2.2	-2.2	4.6	i	11.7
N#C/C(=C\c1ccccn1)c1ccccn1	1.9	-0.5	3.0	15.2	+	9.0
Cc1cccc(N2CCN(C(=O)Cn3sc4nc(C)cc(C)c4c3=O)CC2C)c1 (centres undefined)	.	0.9	-31.5	158.9*	?	82.4*
CC(=O)c1c(N2CCN(C)CC2)[nH]c(-c2ccccc2)nc1=S	1.0	-0.6	19.2	4.6	+	-1.3
CC(C(=O)OCC(=O)c1ccc([N+](=O)[O-])cc1)N1C(=O)C2C3CCC(C3)C2C1=O (centres undefined)	-2.5	-2.1	-3.5	107.5*	i	-11.3
Cc1cccc(N2CCN(C(=O)Cn3nc(C)n4cccc4c3=O)CC2C)c1 (centres undefined)	2.1	2.6	17.7	-4.9	i	-5.5
O=C1NC2(CCCCC2)C(=O)N1CCS(=O)(=O)Oc1ccc(Br)cc1	-0.6	-2.0	-3.8	3.7	i	-1.9
C=C(C)c1cccc(C(C)(C)NC(=O)Nc2cc(C)ccc2OC)c1	-11.4	-8.6	-6.2	7.2	i	-0.9
CC(C)n1nc(C(=O)NCCc2ccc(S(N)(=O)=O)cc2)c2ccccc2c1=O	-1.2	-4.8	0.1	24.5	i	6.0
S=C(c1ccco1)N1CCOCC1	6.1	-4.4	2.5	-0.6	i	-2.7
CC(C)(C)NC(=O)CN(C(=O)CCC(=O)Nc1nccs1)c1ccc(F)c(Cl)c1	4.4	-2.3	-0.7	-1.3	.	-8.0
Fc1ccc(-c2cc3nc(-c4ccccc4)cc(N4CCN(CCN5CCOCC5)CC4)n3n2)cc1	-25.4	-1.8	-4.8	.	+	17.4
Cc1ccc(C(=O)CSc2nc3ccccc3c(=O)[nH]2)cc1	-43.6	-1.0	47.3*	7.9	i	-7.2
COc1ccc(CCNc2nc(-c3cccnc3)nc3ccccc23)cc1OC	-3.0	0.8	50.7*	1.7	i	0.2
COC1OC(COC(=O)c2ccccc2)C(OC(=O)c2ccccc2)C1OC(=O)c1ccccc1 (centres undefined)	-15.3	-14.5	-2.3	-1.9	i	0.5
COc1cc(/C=C2/SC(=Nc3ccc(O)cc3)NC2=O)cc(OC)c1O	-19.5	-0.1	25.3	5.2	+	1.8
Cc1nc2ccccc2c(=O)n1/N=C/c1ccccc1F	8.1	-3.9	-3.3	7.7	i	2.0
SMILES	sPLA2-III inh	DAGLB inhibitor	Cardio protect	Rtt109 HAT inh	Myeloid diff 2	ABHD5-PLIN5 inh
COc1ccc2c(Cl)c(C(=O)N/N=C3\CCCC(=O)C3)sc2c1	-66.6	-11.0	7.5	-5.0	+	4.3
COC(=O)c1ccccc1COn1c(=O)c[n+]([O-])c2ccccc21	-2.3	-1.2	3.2	-7.8	+	5.8
COc1cccc(/C=N/NC(=O)c2c(C)nc3ccc(Br)cn23)c1O	.	7.9	58.5*	0.9	?	-0.2
CC(C)c1ccc(OCC(=O)N2CCN(C(=O)c3ccco3)CC2)cc1	-5.7	0.1	3.3	3.4	i	5.6
Cc1nn(Cc2ccc(Cl)cc2Cl)c(C)c1NC(=O)CCl	5.9	2.3	-4.7	3.8	i	0.5
COc1ccc(CCNC(=O)c2cc3c(C)nccc3[nH]c2=O)cc1OC	10.8	1.2	75.8*	2.0	i	2.9
Cc1cnc(CN(C)C(=O)C2CCC(=O)N(CCc3ccccc3)C2)[nH]1 (centres undefined)	-2.7	-0.8	-6.1	14.9	i	13.3
CCCCc1ccc(-c2csc(/C(C#N)=C/c3ccc(C)o3)n2)cc1	3.9	-2.2	-2.0	0.1	i	17.6
CN1/C(=C\C=C2/SC(=S)NC2=O)C(C)(C)c2ccccc21	-263.9	-73.2	-24.8	30.2	+	16.4
Cc1ccc2c(CC(=O)NCc3ccco3)coc2c1C	0.4	-7.5	-0.5	-7.8	+	0.5
COc1ccc(Nc2nc(NCc3ccco3)nc(N/N=C/c3ccc(O)cc3)n2)cc1	-25.1	0.0	51.3*	7.5	i	-4.9
Cc1c(CCC(=O)NCCCn2ccnc2)c(=O)oc2cc3occ(C(C)(C)C)c3cc12	-18.4	1.4	-4.4	6.7	i	-3.2
CCOC(=O)CNC(=O)Cn1cnc2sc(C)c(S(=O)(=O)N3CCOCC3)c2c1=O	-1.4	0.0	3.6	-3.7	i	-8.0
COc1ccc([N+](=O)[O-])c(S(=O)(=O)c2ccc(Cl)cc2)n1	4.7	-11.2	-20.2	8.6	i	39.2*
CN(C)N(Cc1ccccc1)C(=O)C(O)(c1ccccc1)c1ccccc1	-7.6	-7.8	60.1*	0.2	i	-3.7
COc1cccc(NC(=O)CN(C)C(=O)c2c(C)nn(Cc3ccc(C)cc3)c2Cl)c1	6.5	-2.3	-3.1	0.4	i	4.6
Cn1ncc(Cl)c1C(=O)N/N=C/c1ccccn1	1.0	-1.8	50.9*	2.2	i	6.2
O=C(c1ccncc1)N(Cc1ccccc1)Cc1nc2ccccc2c(=O)[nH]1	9.7	-3.4	13.1	-10.5	+	-1.4
O=c1[nH]nc(CNc2ccc(Cl)cc2Cl)c2ccccc12	0.3	4.9	30.3	0.5	i	0.9
Clc1cc2c(cc1/C=N/Nc1nc(N3CCOCC3)nc(N3CCOCC3)n1)OCO2	0.9	-2.2	27.4	-2.0	i	-9.6
